These results are taken from PubChem BioAssay (EPA / NIEHS).

The structures appear in SMILES notation. Results filed as inconclusive are left out. Activity calls are given as the source filed them. How the source made its calls, unless noted: active means hit-call score of the fitted dose curve at least 0.9, where 1 is the maximum; inconclusive means response in the unintended direction; inactive means score below 0.9.

Estrogen receptor (Homo sapiens), sequence (P03372 whole entry, looked up): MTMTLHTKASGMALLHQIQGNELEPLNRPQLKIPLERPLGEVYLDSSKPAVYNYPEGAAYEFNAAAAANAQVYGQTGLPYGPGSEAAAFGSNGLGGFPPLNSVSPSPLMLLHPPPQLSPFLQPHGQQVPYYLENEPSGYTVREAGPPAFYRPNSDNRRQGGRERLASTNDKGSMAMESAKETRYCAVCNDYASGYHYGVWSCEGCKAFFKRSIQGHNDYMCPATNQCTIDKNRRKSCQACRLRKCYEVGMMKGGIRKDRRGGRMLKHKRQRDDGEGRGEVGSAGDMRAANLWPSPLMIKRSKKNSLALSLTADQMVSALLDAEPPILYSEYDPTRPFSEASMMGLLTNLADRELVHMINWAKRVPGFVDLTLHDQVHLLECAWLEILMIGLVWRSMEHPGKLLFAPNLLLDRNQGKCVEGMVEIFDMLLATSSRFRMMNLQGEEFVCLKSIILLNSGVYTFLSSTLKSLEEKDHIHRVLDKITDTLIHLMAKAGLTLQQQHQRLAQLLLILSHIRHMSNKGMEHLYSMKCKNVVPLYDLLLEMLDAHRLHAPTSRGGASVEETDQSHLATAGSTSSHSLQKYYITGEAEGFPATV

The target in the first experiment is Estrogen receptor (Homo sapiens) (UniProt P03372). Kind of experiment: CCTE_Deisenroth_AIME_384WELL_LUC_Shift: CCTE's 384-well Estrogen Receptor Transactivation Assay with AIME metabolic competence data shift (ERTA luciferase; difference in metabolism positive and negative), Deisenroth Lab (AID 2284041; active means hit-call score of the fitted dose curve at least 0.9, where 1 is the maximum; inactive means score below 0.9;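 further: shift is response with S9 minus without S9 so positive means metabolism raised ER signal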). In short, it runs like this:
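Chemicals (0.002–200 uM, 10 points) pre-incubated 2 h with alginate-encapsulated induced male Sprague Dawley rat liver S9 or S9-free, then medium applied 24 h to VM7Luc4E2 cells; luciferase. Endpoint is per-concentration difference, S9-positive minus negative.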
Turning to `CCCCOC(=O)c1ccccc1`, the result was inactive.

Regarding `OCC(CO)(CO)CO`, the result was inactive. For `C=CCc1cc(S(=O)(=O)c2ccc(O)c(CC=C)c2)ccc1O`, the outcome was inactive. On the same count and under the same terms, the same measure for `c1ccc(C(O[C@@H]2CCCN(CCc3ccc4c(c3)OCO4)C2)c2ccccc2)cc1`: “inactive”; for `CCOC(N)=O`: “inactive”; for `CCCc1ccccc1`: “inactive”. The same measure, in the same setting: the same measure for `CCCCCOC(C)=O`: “inactive”; for `COS(C)(=O)=O`: “inactive”.

As for `OCc1ccccc1`, the result was inactive. The same measure, in the same setting: the same measure for `CCn1nc(C)c2c1C(=O)NCC(c1ccc(O)cc1)=N2`: “inactive”; for `CC(C)c1nnc2ccc(-c3ocnc3-c3cc(F)ccc3F)cn12`: “inactive”. For the compound `c1ccc2ncccc2c1`, the result was inactive.

In the case of `CC(=O)c1ccccc1`, the result was inactive. On the same count and under the same terms, the same measure for `CCc1ccc(O)c(C(C)(C)C)c1`: “inactive”; for `O=C1CN(N=Cc2ccc([N+](=O)[O-])o2)C(=O)N1`: “inactive”. For `OCCOCCOCCO`, the result was inactive. For the compound `CCCCC(CC)C(=O)OCCOCCOCCOC(=O)C(CC)CCCC` (centres undefined), the outcome was inactive.

In the next experiment the test system is DIO2 (gene 1734). Kind of experiment: CCTE_GLTED_hDIO2: CCTE's human Deiodinase 2 (DIO2) Inhibition Assay, Great Lakes Toxicology and Ecology Division (GLTED) Lab (AID 2284050). Here is the method:
CCTE_GLTED_hDIO2 is a cell-free, single-readout assay designed to test the inhibitory activity of chemicals toward human iodothyronine Deiodinase type 2 (DIO2) enzyme. Enzyme is incubated in presence of test chemical for 3 hours during which uninhibited enzyme liberates free iodide from substrate. Free iodide is measured in a second step using the Sandell-Kolthoff method.CCTE_GLTED_hDIO2 is the assay component measured from the CCTE_GLTED_hDIO2 assay. It is designed to make measurements of enzyme activity, a form of enzyme reporter, as detected with absorbance signals by spectrophotometry.Data from the assay component CCTE_GLTED_hDIO2 was analyzed into 1 assay endpoint. This assay endpoint, CCTE_GLTED_hDIO2, was analyzed in the positive analysis fitting direction relative to DMSO as the negative control and baseline of activity. Using a type of enzyme reporter, loss-of-signal activity can be used to understand changes in the enzymatic activity as they relate to the gene DIO2. Furthermore, this assay endpoint can be referred to as a primary readout, because the performed assay has only produced 1 assay endpoint. To generalize the intended target to other relatable targets, this assay endpoint is annotated to the 'deiodinase' intended target family, where the subfamily is 'deiodinase Type 2'.
Human deiodinase type 2 (hDIO2) assay, developed at Great Lakes Toxicology and Ecology Division (GLTED) within the EPA's Center for Computational Toxicology and Exposure (CCTE), is designed to test the chemicals' ability to inhibit DIO2. Assay is based on iodide release measured by the Sandell-Kolthoff method and is run in 96-well plate format with assay plates run in triplicate (n=3). The method used for the deiodinase assay was largely based on Renko et al. (2012, 2015). These works describe the utilization of the SK reaction to measure deiodinase-liberated iodide in a 96-well-plate format. […]
As usually defined, the AC50 is the concentration giving half of the maximal activity seen. For `C=CCc1cc(S(=O)(=O)c2ccc(O)c(CC=C)c2)ccc1O`, the AC50 is 120 µM (active). Same read-out and setting: the same measure for `COc1cc(C(C)C)c2c(c1)S(=O)(=O)N(COc1cc(=O)n3cccc(OCCN4CCCCC4)c3n1)C2=O`: 11.7 µM (active).

In the case of `CCCCCCCCCCCCCCCCOS(=O)(=O)O`, the AC50 is 28.9 µM (active).

In the next experiment the test system is DIO3 (gene 1735). Kind of experiment: CCTE_GLTED_hDIO3: CCTE's human Deiodinase 3 (DIO3) Inhibition Assay, Great Lakes Toxicology and Ecology Division (GLTED) Lab (AID 2284055).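 Further: potency is for inhibition seen as loss of released iodide signal.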 In short, it runs like this:
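Absorbance from the Sandell-Kolthoff reaction reports iodide released by human DIO3 during a 3-hour incubation with chemical. Inhibition scored as signal loss against DMSO controls.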
For the compound `C=CCc1cc(S(=O)(=O)c2ccc(O)c(CC=C)c2)ccc1O`, the AC50 was 62.5 µM (active). Still for that read-out and setting: the same measure for `COc1cc(C(C)C)c2c(c1)S(=O)(=O)N(COc1cc(=O)n3cccc(OCCN4CCCCC4)c3n1)C2=O`: 4.67 µM (active); for `CCCCCCCCCCCCCCCCOS(=O)(=O)O`: 6.12 µM (active).

Tested on in another experiment: not listed separately
Put plainly: CCTE_Shafer_MEA_acute_AB: CCTE's Alamar Blue Assay for Cytotoxicity in the Neural Acute Assay, Shafer Lab (AID 2284069).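 Further: active compounds lower the viability signal compared with DMSO wells.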 In a few lines:
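Metabolic activity in chemically exposed rat cortical neurons (MEA cultures, day 13/15 post-plating) measured via CellTiter Blue resazurin reduction, 544/590 nm fluorescence; fitted relative to DMSO, with signal loss indicating reduced viability.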
A general note: The colour change of resazurin is a common sign of viable cells or microbes.
On to `COCc1nnc(-c2ccc[n+]([O-])c2)n1-c1c(Cl)c(Cl)cc2[nH]c(=O)c(=O)[nH]c12`, for which the compound was classed as inactive. For the compound `O=S(=O)(O)c1ccc(N=Nc2c(O)ccc3cc(S(=O)(=O)O)ccc23)cc1`, the compound was classed as inactive. Turning to `C=CCc1cc(S(=O)(=O)c2ccc(O)c(CC=C)c2)ccc1O`, the call was inactive. On to `c1ccc(C(O[C@@H]2CCCN(CCc3ccc4c(c3)OCO4)C2)c2ccccc2)cc1`, for which the compound was classed as inactive. The same measure, in the same setting: the same measure for `Cn1c(=O)c2[nH]cnc2n(C)c1=O`: “inactive”; for `COc1cc(C(C)C)c2c(c1)S(=O)(=O)N(COc1cc(=O)n3cccc(OCCN4CCCCC4)c3n1)C2=O`: “inactive”; for `CCCc1ccccc1`: “inactive”. With `OC(CCl)CCl`, the compound was classed as inactive. Still for that read-out and setting: the same measure for `CCc1ccc(O)c(C(C)(C)C)c1`: “inactive”; for `Cc1ncc([C@@H](CCCCCCc2ccc3c(n2)NCCC3)CC(=O)O)cn1`: “inactive”; for `CCCCCCCC/C=C\CCCCCCCC(=O)OC[C@@H](O)[C@H]1OC[C@H](O)[C@H]1O`: “inactive”.
